Measurements reported in PubChem BioAssay (NCI).
“And” between values parts separate entries of the source, which are not always exact repeats. Equal values may be shown once. Compounds without any hit were thinned out: in the full panel of roughly 83,000, 20% have a hit.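 Results are percent growth after 48 hours of single-concentration exposure. 100 means growth as in untreated cells, lower positive values show inhibition; negative values down to -100 show cell death.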 Unmarked numbers belong to inactive results. The source made the active and inactive calls. How the source made its calls: active means growth percent below 10; inactive means the rest.

Tested on: MDA-MB-468 breast
Test: NCI-60 one-dose screen, 48 h (100 = growth as untreated, 0 = no growth, -100 = all killed)
Settings: 10 µM unless noted

Row | Compound | growth
1 | Cc1ccc2c(n1)C(=O)C(Cl)=C(Nc1ccc(C(C)C)cc1)C2=O | -44.8% (active)
2 | O=C(Nc1ccc(OS(=O)(=O)c2ccc(F)cc2)cc1)C1CCCCCC1 | 102%
3 | COc1cc2c(cc1OC)C(=O)OC2 | 97.1%
4 | C=C1C(=O)O[C@H]2[C@H]1CC/C(CNC(=O)/C=C/c1ccc(Br)cc1)=C\CC[C@@]1(C)O[C@@H]21 | -58.5% (active)
5 | NNC(=O)/C(=C\c1ccc([N+](=O)[O-])cc1)CC(=O)c1ccc(Cl)c(Cl)c1 | 89.2%
6 | CC(=O)O[C@H]1C(=O)[C@@]2(C)[C@H]([C@H](OC(=O)c3ccccc3)[C@]3(O)C[C@H](OC(=O)[C@H](OC(=O)CCC(=O)OC4CCC(S/N=C(N)/N=C(\N)N(C)C)CC4)[C@@H](NC(=O)c4ccccc4)c4ccccc4)C(C)=C1C3(C)C)[C@]1(OC(C)=O)CO[C@@H]1C[C@@H]2O (stereo not given in full) | -6.44% (active)
7 | COC(=O)CCCCCN=Cc1c(O)c(O)c(C(C)C)c2cc(C)c(-c3c(C)cc4c(C(C)C)c(O)c(O)c(C=NCCCCCC(=O)OC)c4c3O)c(O)c12 | 26.3%
8 | O=C(CCN1C(=O)/C(=C/c2ccccc2F)SC1=S)N1CCOCC1 | 24.7%
9 | CSc1cc(SC)ncn1 | 108%
10 | N#Cc1cnc2cc(OC[C@@H](O)CO)c(NC(=O)CC3CSSC3)cc2c1Nc1ccc(OCc2cccc(F)c2)c(Cl)c1 | -74.8% (active)
11 | CS(=O)(=O)Nc1cccc(C(=O)NCc2ccc(N3CCOCC3)cc2)c1 | 93%
12 | Nc1ccc(Cl)cn1 | 102%
13 | COc1ccc(Nc2nnc(SCc3ccccc3F)s2)cc1 | 55.9%
14 | NC(=O)c1cc(I)ccc1NC(=O)/C=C/c1ccccc1Cl | 17.3%
15 | CCCCCCCCN(CCCCCCCC)CCCCCCCCCN1CCCc2cc(OC)ccc21 | 61.8%
16 | COc1cccc(NC(=O)c2sc3nc4c(cc3c2N)C(O)CCC4)c1 (stereo not given) | 48.6%
17 | O=C1/C(=C/c2ccc(Br)cc2)COc2ccc(O)cc21 | 89%
18 | COc1cccc(C(=O)NNc2nc(Cl)nc(N3CCN(C(c4ccccc4)c4ccccc4)CC3)n2)c1 | -17.1% (active)
19 | CC(=O)OCCC(C)CCC=C(C)C (stereo not given) | 122%
20 | CCOC(=O)c1ccc(Nc2ncnc3ccc(NC(=O)c4ccccc4)cc23)cc1 | 88.9%
21 | CCN(CC)CCOc1ccc(/C(=C(/C)c2ccccc2)c2ccc(OC(C)=O)cc2)cc1 | 87.9%
22 | COc1cc(-c2nn(-c3cccc(NC(=O)CCNc4ccc(N5CCOCC5)cc4)c3)cc2-c2ccncc2)ccc1Cl | 30.7%

Row | Compound | growth
23 | CCCCNNC(=O)c1ccc(-c2cccc(F)c2F)cc1 | -4.26% (active)
24 | COC(=O)c1nc(=S)[nH]c(C(=O)OC)c1C(=O)c1ccc(Cl)c(Cl)c1 | 105%
25 | COc1cnccc1-c1nc2ccc3[nH]ncc3c2c2c1CCCC2 | 39.6%
26 | CS(=O)(=O)c1ccc(/C(=N/N=C(N)N)c2ccc(Cl)cc2)cc1 | 68.5%
27 | O=[N+]([O-])c1cc(Br)c2cccc3c2c1CC3 | 97.3%
28 | O=c1c2cc(Br)cc(Br)c2nc(-c2ccc(Cl)cc2)n1/N=C/c1cccc(F)c1 | 62.6%
29 | CCCc1n(Cc2ccc3ccccc3c2)cc[n+]1Cc1ccc2ccccc2c1 | -45.4% (active)
30 | COc1ccc(-c2nnc(SC/C(=N\O)c3ccccc3)o2)cc1 | 97%
31 | CCOC(=O)[C@@H](Cc1ccccc1)NC(=O)c1[nH]c2ccc(Cl)cc2c(=O)c1C | 78%
32 | CCNC(=O)c1[nH]cc(-c2ccccc2)c1-c1cc(OC)c2c(c1OC)OCO2 | 104%
33 | C[C@@H](Oc1cc(C(=O)Nc2ccc(C(=O)N3CCN(C)CC3)cc2)nnc1N)c1c(Cl)ccc(F)c1Cl | 62.3%
34 | O=C(Nc1ccc(Cl)c(C(F)(F)F)c1)Nc1ccc2oc(=O)ccc2c1 | 24.8%
35 | N#Cc1nc(-c2ccc(Cl)cc2)cc(-c2ccc(Nc3nc(N4CCCCC4)nc(N4CCCCC4)n3)cc2)c1N | 106%
36 | CN(CC(=O)N(Cc1ccc(C2CCCCC2)cc1)c1ccc(C(=O)O)cc1)S(=O)(=O)c1c(F)c(F)c(F)c(F)c1F | -86.6% (active)
37 | CC(C)=CC/C=C(/C)[C@H]1CC[C@]2(C)[C@@H]1CC[C@@H]1[C@@]3(C)CCCNC(C)(C)[C@@H]3CC[C@]12C | -50.1% [100 µM] (active)
38 | CCn1cc2c(cc1=O)-c1nc3ccccc3c3ccnc(c13)C2=O | 72.3%
39 | Nc1c(N)c2ccccc2c2ccccc12 | 103%
40 | O=C(CCCCCC/C=C\c1csc(Br)n1)NO | 84.9%
41 | Cc1ccc(-n2cc(/C=N/NC(=O)c3nc(N)n[nH]3)c(-c3ccc(S(C)(=O)=O)cc3)n2)cc1 | 105%
42 | O=C(O)CCCCCCCCCCCCCCC(=O)O | 95.6%
43 | Cc1cccc2sc(/N=C(\N)C(Br)Br)nc12 | -33.6% (active)
44 | CN(C)C(=N)N=C(N)N | 80.6% and 128%

Row | Compound | growth
45 | Cc1nc2ncc(-c3ccc4ncnc(NCc5ccccc5)c4c3)cc2[nH]1 | 11.1%
46 | CCCCNCCCN(CCCC)CCCNCCCC | 94.2%
47 | O=C(O)c1c([N+](=O)[O-])cnc2ccccc12 | 112%
48 | O=C1c2c(c3c4ccccc4n(CCCCCCBr)c3c3[nH]c4ccccc4c23)C(=O)N1O | -3.78% (active)
49 | Cc1nn(-c2nc(-c3cc4ccccc4oc3=O)cs2)c(C)c1N=Nc1ccccc1 | 103%
50 | O=C(/C=C/c1ccc(O)c(O)c1)N1CCN(c2ccc(Cl)cc2)CC1 | 39.7%
51 | C=CC(=O)N1CC2(CC(n3nc(-c4ccc(Oc5ccccc5)cc4)c4c(N)ncnc43)C2)C1 | -8.12% (active)
52 | Oc1ccccc1C=Nc1ccc(N2CCN(c3ccccc3)CC2)cc1 | 108%
53 | CN(C)c1ccc(/C=N/N=C(\C#N)[S][Sn]([Cl])([c]2ccccc2)[c]2ccccc2)cc1 | -76.8% (active)
54 | O=C1CCC(N2C(=O)c3ccc(NS(=O)(=O)c4ccccc4OC(F)(F)F)cc3C2=O)C(=O)N1 (stereo not given) | 10.1%
55 | O=Nc1ccc(NC(=O)Nc2ccc([N+](=O)[O-])cc2)cc1 | 96%
56 | COc1ccc2c(c1)nc(N)c1c3cc(OC)c(OC)cc3cn21 | 2.7% (active)
57 | Clc1ccc2c(Nc3ccc4oc(NCCN5CCCC5)nc4c3)ccnc2c1 | 70.6%
58 | O=c1oc2ccc(Cl)cc2c(=O)n1-c1ccc(I)cc1F | 1.73% (active)
59 | O=C(C[P+](c1ccccc1)(c1ccccc1)c1ccccc1)c1ccccc1 | 103%
60 | CC(O)C(O)C(O)C(O)C(O)C(=O)NNc1ccccc1 (stereo not given) | 96.5%
61 | Clc1ccc2nc(-c3ccc(-c4ccc(/C=N/NC5=NCCN5)cc4)s3)cn2c1 | 96.1%
62 | Nc1c(C(=O)O)cc(Cl)cc1[N+](=O)[O-] | 96.2%
63 | COc1ccc(C(=O)NCCNc2nccc(-c3c(-c4ccc(F)cc4)nc4sccn34)n2)cc1 | 67.5%
64 | O=c1oc2ccccc2cc1-c1csc(N/N=C/c2cc3ccccc3nc2Cl)n1 | 105%
65 | CC1(C)C(N)=Nc2cc(OCCCN3Cc4ccccc4C3)c(OCC3CC3)cc21 | 47.3%
66 | CN1CCN(c2ccc(Nc3nc(NCCCNS(=O)(=O)c4ccc(Cl)cc4)c4sccc4n3)cc2)CC1 | -47.7% (active)

Row | Compound | growth
67 | CC(=O)Nc1cccc(C2=CC(c3ccc(C)cc3)n3ncnc3N2)c1 (stereo not given) | 92.7%
68 | CCNC(=O)Oc1ccc(/C(=C(/C)c2ccc(Cl)cc2)c2ccc(OCCN3CCCC3)cc2)cc1 | 84.1%
69 | CSc1nc2ncncc2[nH]1 | 103%
70 | Cc1ccc(S(=O)(=O)N/N=C\c2cc(Cl)ccc2O)cc1 | 68.4%
71 | CCC(NC(c1cc2cccc3ccc4cccc1c4c32)c1nnnn1C(C)(C)C)C1CCCCC1 (stereo not given) | 7.35% (active)
72 | COc1ccc(C(=O)CC(CC(=O)c2ccc(OC)cc2)c2c(C)nn(-c3ccccc3)c2Cl)cc1 | 96.4%
73 | COc1cc(-c2cc3ncccc3c3nc(N)c4cccnc4c23)cc(OC)c1OC | -3.2% (active)
74 | Nc1nccc(=S)[nH]1 | 109%
75 | CCOc1ccc(C2N(c3cc(OC)c(OC)c(OC)c3)C(=O)C2(F)F)cc1 (stereo not given) | 34.9%
76 | COc1cc(Cl)cc(-c2nn(C(=O)NS(=O)(=O)c3ccc(Cl)cc3)cc2-c2ccncc2)c1 | 83.7%
77 | CSc1cccc(NC(=O)Nc2nc3c(C)cccc3s2)c1 | 84.6%
78 | COc1cc(C2CC(=O)Nc3c2cc(Br)c2ccccc32)cc(Br)c1OC (stereo not given) | 3.67% (active)
79 | O=C1C=CC(=O)N1c1ccc2ccccc2c1 | 51.3% and 62.7%
80 | Cc1ncc(C(=O)Nc2ccc(CN3CCN(C)CC3)c(C(F)(F)F)c2)cc1C#Cc1c(N)ncc2ccccc12 | -74.8% (active)
81 | Cc1nn(-c2ccccc2)c(Oc2ccc(Cl)cc2)c1/C=N\N=c1/sc2ccccc2n1C | 81.8%
82 | O=C(Nc1ccc(N2CCNCC2)cn1)c1[nH]ncc1Nc1ncnc2sccc12 | -59.5% (active)
83 | Nc1nc2ccc(CNc3ccc(C(=O)NC(CC(=O)O)C(=O)O)cc3)cc2c(=O)[nH]1 (stereo not given) | 81.6%
84 | CCCC[n+]1ccc(SCC(=O)n2ccc3ccccc32)c2ccccc21 | 52.1%
85 | CC(C)(C)n1cc(-c2ccnc(NCCNS(=O)(=O)c3ccc(O)cc3)c2)c(-c2cccc(O)c2)n1 | 91.8%
